Laboratory results taken from PubChem BioAssay (NCATS).
Records with an inconclusive call do not appear. Unmarked numbers belong to inactive results. Activity calls are given as the source filed them. The call rests on the fitted dose curve; in most records, active means well fitted inhibition curve with a large enough effect; inconclusive means small, poorly fitted or top-dose-only effect; inactive means no such curve, though single readings can be large or run the other way.

assay: HTS Assay for Allosteric Antagonists of the Human D2 Dopamine Receptor: Hit Validation in HTRF (AID 624455); settings: Cells stably expressing D1 dopamine receptor, inhibition mode; series mostly up to 46.1 µM; activity, negative = inhibition: at the top concentration;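 further: stable D1 dopamine receptor cell line scored for blocking the D1 response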
Description: Dopamine receptors (DARs) are involved in the etiology and/or therapy of a number of neuropsychiatric and endocrine disorders. For instance, all receptor-based antiparkinsonian drugs work via stimulating the D2 DAR subtype whereas all FDA-approved antipsychotic agents are antagonists of this receptor. […] There are three different types of allosteric modulators that we are seeking, two of which will stimulate or augment receptor signaling, allosteric agonists and potentiators, while the third, allosteric antagonists, will attenuate receptor signaling. The present primary screening assay measures compound antagonism after an EC80 addition of dopamine by tracking calcium flux in a […], inducible Hek293 Trex D2 cell line. This assay measures activity of the hits in the D1 HTRF assay.
NIH Chemical Genomics Center [NCGC]
NIH Molecular Libraries Probe Centers Network [MLPCN]
Assay Submitter (PI): David Sibley
Cells stably expressing the D1 dopamine receptor will be run in an HTRF assay and compounds will be examined for the ability to inhibit the D1 mediated response.
On the % scale 0 is the no-effect control and ±100 the full control effect; potency means the concentration at half of the fitted maximal effect.

| SMILES | Potency | activity, negative = inhibition [%] |
| --- | --- | --- |
| NC1CCc2cc(O)c(O)cc2C1 (stereo not given) | 16.4 nM (active) | – |
| CC(C)Oc1cccnc1N(C)C1CCN(Cc2ccccc2)CC1 | – | 10.4 |
| Cn1cnc(CCN)c1 | – | 1.1 |
| COC(=O)[C@@H](N)CCCN=C(N)N[N+](=O)[O-] | – | -0.66 |
| CC[C@@]1(O)C(=O)OCc2c1cc1n(c2=O)Cc2cc3ccccc3nc2-1 | – | -1.39 |
| COc1cc(C(O)CN)ccc1O (stereo not given) | – | -10.1 |
| CC(Cc1ccc(O)cc1)NCC(O)c1cc(O)cc(O)c1 (stereo not given) | – | -16.3 |
| CCCN1CCO[C@@H]2c3cc(O)ccc3OC[C@H]21 | – | -19 |
| C/C=C(/C)C(=O)O[C@H]1C(C)=C2[C@H]([C@@H]1OC(=O)CCCCCCC)[C@@](C)(OC(C)=O)C[C@H](OC(=O)CCC)[C@@]1(O)[C@H]2OC(=O)[C@@]1(C)O | – | -6.29 |
| CN[C@@H]1C[C@@H](c2ccc(Cl)c(Cl)c2)c2ccccc21 | – | 4.32 |
| NCCc1c[nH]c2ccc(O)cc12 | – | -26.9 |
| C[C@@H](N)Cc1cnc[nH]1 | – | 4.01 |
| NCc1cc(=O)[nH]o1 | – | -12.9 |
| NC(=O)CN1CC(O)CC1=O (stereo not given) | – | 2.98 |
| CCCCc1ccc(C(=O)O)nc1 | – | -1.46 |
| C#CCOC(=O)C1=CCCN(C)C1 | – | 1.25 |
| O=C(Cc1ccc(Cl)c(Cl)c1)N1CCCCC1CN1CCCC1 (stereo not given) | – | 16.3 |
| O=C1CCCN1CC#CCN1CCCC1 | – | 0.141 |
| C[C@]12N[C@H](Cc3ccccc31)c1ccccc12 | – | -0.425 |
| S=C(NC1CCCCC1)N1CCC(c2cnc[nH]2)CC1 | – | 0.201 |

| SMILES | Potency | activity, negative = inhibition [%] |
| --- | --- | --- |
| CNCCc1c[nH]c2ccc(O)cc12 | – | -16.5 |
| CC(C)NC(C)Cc1ccc(I)cc1 (stereo not given) | – | 9.18 |
| Clc1cnc(Oc2ccc(Oc3ncc(Cl)cc3Cl)cc2)c(Cl)c1 | – | -3.05 |
| C[C@]12CCC3C(CC[C@H]4C[C@H](O)CC[C@]34C)C1CC[C@@H]2C(=O)CO (stereo not given in full) | – | 4.26 |
| C[C@@H]1O[C@H](C[N+](C)(C)C)C[C@H]1O | – | 0.708 |
| c1ccc(CCCN2CCN(CCOC(c3ccccc3)c3ccccc3)CC2)cc1 | – | 5.28 |
| CN1C2CCC1CC(OC(=O)c1cc(Cl)cc(Cl)c1)C2 (stereo not given) | – | -2.41 |
| O=C(O)CC[N+](=O)[O-] | – | 1.59 |
| CC[C@@H](C(N)=O)N1CCCC1=O | – | 0.696 |
| C=CCN1CC[C@]23CCCCC2[C@H]1Cc1ccc(O)cc13 (stereo not given in full) | – | -7.12 |
| O=C(N[C@H]1CN2CCC1CC2)c1ccc(Cl)cc1 | – | 5.07 |
| NC(CP(=O)(O)O)C(=O)O (stereo not given) | – | -0.826 |
| NC(CCP(=O)(O)O)C(=O)O (stereo not given) | – | 5.08 |
| COc1ccc2c(c[n+](C)c3c4cc5c(cc4ccc23)OCO5)c1OC | – | 10.6 |
| c1ccc(C2(c3ccccc3)CC2C2=NCCN2)cc1 (stereo not given) | – | 1.13 |
| CNCCc1ccc(O)c(O)c1 | 130 nM (active) | – |
| c1ccc2sc(C3(N4CCCCC4)CCCCC3)cc2c1 | – | -4.21 |
| Cc1nccc2c1[nH]c1ccccc12 | – | -1.9 |
| C[N+]1(C)C2CCC1CC(OC(=O)C(CO)c1ccccc1)C2 (stereo not given) | inactive | – |
| O=C(O)[C@@H]1CCN1 | – | -2.72 |
